# Reference: the supplement of paper PMC11417369
# Over roughly 25,000 sequences, “ln(normalized median fluorescence intensity)” has its median near 9.3; the highest 2% begin near 10. What follows is part of a selection rich in the highest values, with near analogues and random picks from the rest.
# Tested on: PF3D7_0420300 AP2 domain 1 (GST-tagged)
# Experiment: gcPBM binding intensity (ln(normalized median fluorescence intensity)); higher = stronger DNA binding
# Procedure, shortened: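 After 1 h on an Agilent 4 × 180k array of primer-extended double-stranded 36-bp intergenic genomic probes and negative controls, bound GST-tagged P. falciparum DNA-binding domains were detected with Alexa488 anti-GST antibody and scanned at 488 nm. The domains had been expressed in E. coli, and binding took place in 1× PBS with 1% milk, 0.2 mg/ml BSA, 0.5% salmon testes DNA and 0.03% Triton X-100. Binding intensity is the highest Masliner-normalised natural-log median intensity across replicate spots of either probe orientation.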
row,Sequence,gcPBM binding intensity (ln)
1,AAAAATAAAAATTGCACACTAAAAAATTACGCACGA [CACACA_site3418],9.59
2,AAAGAAGGTAAACACACACACACACCGACAAAAAAA [CACACA_site9255],10.3
3,CATACAGACGAACACACACACATATAAATATAAATA [CACACA_site6443],9.91
4,CTTTTTTTAATGATAACACACATGTTGTGCATAGAC [CACACA_site3270],9.32
5,GCATACATCAAGCACACACACACACGCACACGCACA [CACACA_site6311],10.3
6,TATTTTTTATGATTAACACACACACTAATAAAAAAA [CACACA_site9370],9.77
7,AACATAAAAATTGAAGCACACACACTAATGAAATAC [CACACA_site8287],10.2
8,TATAAATTTATAAATAGTACATATATTTATATATAT [XGTACX_site6433],9.07
9,AATATTATTTAGGAGCGTACGTTTTATTTACATATT [XGTACX_site5188],9.4
10,AATGTGTAGACACGCACACACAAAAAAATATTTATA [CACACA_site7384],9.6
11,AATGTGTATATATATACACACACATATATATATTTT [CACACA_site8596],9.75
12,TTTATTAATAGACACACACACACACGCAAAATAAAA [CACACA_site6255],10.2
13,AAAAAAAATTAAATAAATAAATATACACATATATAT [GTGCAC_negctrl_site394],9.26
14,TAAAAATAGTATACAACACACGAGGGAAAATAAAGT [CACACA_site3837],10.2
15,AATATAATATAATGCACACATAAACAAAAAAAAAAT [CACACA_site1304],9.89
16,AAAAAAAAAAAAAAAAAAAAACACCCAAAAAAATAT [XGTACX_negctrl_site210],9.62
17,ACAAATAAAAATATTACACACACTATTATATTGATA [CACACA_site1494],9.86
18,TATTTATAATTATAATAATATATATATATATATATA [TGCATGCA_negctrl_site173],8.83
19,TAAATAAAAAGACACACACACATATTTATATTTATA [CACACA_site7135],10
20,TATATTAACAAAATGGTGCAATAATTTCTATATTGT [GTGCAC_site9430],9.21
21,AGATAAAAAAAGTACACACACACATATATTTATATA [CACACA_site7437],10.1
22,AGAAAGGATATTATATGTACATATCTTTGTATTTTT [XGTACX_site5040],9.36
23,AAAGAAATGAAATATACACACATACATATATACATA [CACACA_site9335],9.81

row,Sequence,gcPBM binding intensity (ln)
1,TATATATTATAAAAGAGTACAGAAAGAAAAAAAAAT [XGTACX_site8305],9.54
2,ATATATGATGTAAAAGCACACATATATATATATATA [CACACA_site9330],9.21
3,TGGATATATGTAAAAATTGCAAGAAAGATAAAAGGA [CACACA_negctrl_site64],9.6
4,ATAAATAAAAAACACACACACACACCCAAAAAAAAA [CACACA_site2624],10.1
5,AGAATGGTTTATAAAGGTACGTAATTTTTAATTTTA [XGTACX_site383],9.06
6,TGAAAAAAGAAAAATACACACATATAACATAATATA [CACACA_site7126],9.83
7,TAAATATATTTATACACACACACCAAAGCAATAGAT [CACACA_site7393],10.3
8,AAATAAATAAAAAACACACACAAATAAATAAATATA [CACACA_site2249],10.1
9,AAAATACATGGACACACACACACACCGATATATATA [CACACA_site5885],10.3
10,TTATTAATTATATATAGTACACATTTCACAGATGGG [XGTACX_site2349],9.2
11,AATACATACACAAATACACACACAAATACATACACA [CACACA_site8134],10.1
12,ACAAAAAAAAAAAAAATACACACACATAAAAAAAAA [TGCATGCA_negctrl_site333],9.72
13,AAATTCTTAACCCAACGTACATATAATAAATTCTTA [XGTACX_site8538],9.1
14,GAACGAAACTTTCTTACACACATTGAAATTTTTTTC [CACACA_site1779],9.62
15,ATAATTTAAAAACATTGTACATTAATATATATGTAT [XGTACX_site8970],9.12
16,ATTTATTTATATAATACACACAAATATCTTAATGAA [CACACA_site6064],9.39
17,AAAAAAAATTTTAATTGTACAAAAAAAAAAAATATA [XGTACX_site2259],8.91
18,AAATAAAAAACAGTGGCACACATTATGTATCCACCT [CACACA_site3756],9.32
19,TAAAAAAAAATATATAAACACACATATTTATATACA [CACACA_site8469],9.36
20,AGCTCTTGTCATTTTGCACACACACCCGTATAGGTT [CACACA_site3056],10
21,AATATAATATAATATAGTACGTAAAAATATTATACA [XGTACX_site2170],9.47
22,AAATAAAGGAAATAAAAAGAAACCAATTTCGAATAT [CACACA_negctrl_site953],9.57
23,GTTTGGTGGTGTTTTGGTACGTACGGGGGTGTATGT [XGTACX_site1211],10.1

row,Sequence,gcPBM binding intensity (ln)
1,TATAAACATTATAAATGTACAAATATATATATATAT [XGTACX_site3218],9.28
2,TTAATTATAATTATATGTACGAACTTTTTTTTTTTT [XGTACX_site6586],9.14
3,TATAACTTTTTTATTACACACCTATGTAATATTATA [CACACA_site944],9.37
4,GCACAAATATATATATATATATATATATATATATAT [GTGCAC_negctrl_site661],9.06
5,AAAAAAAAAAAAAAAAAAAAATTTCAATTATATTGA [GTGCAC_negctrl_site642],8.91
6,CATATAAAAAGACACACACACACATATATATATATA [CACACA_site940],10
7,TAAAAAATATAAACTGCACACACAAAAAAAAAAGAG [CACACA_site8379],10.2
8,TTAACAAATGGACACACACACACACCCAAAAAAAAA [CACACA_site4443],9.91
9,ATATATATATATTATGTGCGCATATACCATTTTAAT [GTGCAC_site9575],9.32
10,ATAATATATAAACACACACACATATATAAATACATT [CACACA_site4466],10.1
11,CACACGCACGGACACACACACATATAAAATCTATAT [CACACA_site6428],9.91
12,TATACACATATATAAACACACAAAAAAAAAAAAAAA [CACACA_site7041],9.38
13,GCCTATATGTTTAGTTGTACTCCTAATATTATTTGT [XGTACX_site6060],9.75
14,GAGAAATGGGGACACACACACATATTATAGATATAT [CACACA_site6829],10.1
15,GTTTGGTGGTGTTTTGGTACGTACGGGGGGGTATGT [XGTACX_site1983],10.9
16,TATATATATATATATACACACATATATACCTATATA [CACACA_site6085],9.31
17,ATATATATATATATATATATATATATATATTATATA [XGTACX_negctrl_site48],8.89
18,AACATAAAAAAAATATGTACATATATAATATATATA [XGTACX_site3764],9.29
19,ATATCATTTTCCTGCACACATAAATTTATATAATAT [CACACA_site1048],9.76
20,AAAAAAAATTCACACTGTACAAAAGCATAAATAAAC [XGTACX_site5408],9.75
21,ATTTGGCATAAACACACACACACACCCACCCACATA [CACACA_site8096],10.4
22,AAAAATTAAAATATTATAGTTGAAACTTTTATAAAT [TGCATGCA_negctrl_site454],8.81
23,TTATATTAAACAAACACACACATATATATATATATA [CACACA_site2382],9.53

row,Sequence,gcPBM binding intensity (ln)
1,GATAATACATAAATTTATAAGTGGAAGAATAAATAA [CACACA_negctrl_site698],9.32
2,TTTATTTAATTCATTGCATGTAATTTTTGTGTCCAC [TGCATGCA_site677],9.21
3,GTTATAGAAGCATTCACACACACACCCACATACACA [CACACA_site1465],10.1
4,ACCTTTGATATATACACACACATAAAAAAAATATAT [CACACA_site6952],9.93
5,AGCATCATTTTACACACATGCAAATGTAAAATAGGA [TGCATGCA_site460],9.43
6,TAAAAATTGAAGCACACACACAAAAGAAATACAATA [CACACA_site1113],10.2
7,GAATAAAAAATTGGCACACATAAATATATGGATATA [CACACA_site3047],9.46
8,AAAAAAAAAAAAAACACACACACACGCATAAATATA [CACACA_site6217],10.1
9,TATATATATAGACACACACACATATAAATAAATAAA [CACACA_site444],10.1
10,TTAAACGTACATAATACACACACATGTAGACATATA [CACACA_site8635],9.79
11,CACAGACACGGACACACACACACACCCACATATATA [CACACA_site4355],10.3
12,TTATATTCTAGAGACACATGCGATTTTTTATTTTAT [TGCATGCA_site649],9.42
13,AAAATAAAATAAAATACACACATACATACATACAAA [CACACA_site5366],9.95
14,GCTTAATACAGAATAACACACAAAATAAATAAATAA [CACACA_site4041],9.56
15,TAAAACAATACTTTGTGCTTCTCTGGTTTTTTTTTT [GTGCAC_negctrl_site284],9.26
16,CAAATACCCGGACACACACACACAAAAAAAAAAAAA [CACACA_site4441],9.99
17,GGCAAATTTATTATACCCACATACATACATACATAC [XGTACX_negctrl_site186],9.24
18,GGTACATACAAACACACACACAAAAAAAAAAAAATA [CACACA_site1577],9.91
19,TAAAAAAAAACAGAAACACACATTATTCATATATAT [CACACA_site2049],9.77
20,AACTTTTAGAAGAACACACACATATAGATTATGACC [CACACA_site6256],9.86
